# TDP1 cell noCPT = qHTS for Inhibitors of human tyrosyl-DNA phosphodiesterase 1 (TDP1): qHTS in cells in absence of CPT; 420,000 tested, 15% active; AID 686978, 2013; Potency, µM (top dose mostly 46.2 µM), for inactives: at the top dose activity change, negative = growth inhibition, hits mostly inhibitors; DT40 Tdp1-/- hTDP1 cells, no CPT, ATP luminescence, 48 h; further: on the % scale 0 is the no-effect control and ±100 the full control effect; nearly all actives have a fitted effect of over 55% in size
#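 Stably hTDP1-transfected Tdp1-null chicken DT40 cells were treated with library compounds minus camptothecin and grown for at least 48 hr at 37 °C, after which cellular ATP was quantified by luminescence.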
# HT1080 IDH1KD tx = qHTS for induction of synthetic lethality in tumor cells producing 2HG: qHTS for the HT-1080-IDH1KD cell line; HT-1080 IDH1 knockdown viability, ATP luminescence, 48 h; Potency, µM (top dose mostly 46.1 µM), without a hit: at the top dose activity, negative = toxicity, hits mostly cytotoxic; 360,000 tested, 2% active; AID 686971, 2013;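 further: 0% = DMSO wells and -100% = cell-free medium wells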
#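 CellTiter-Glo luminescence after 48 h compound exposure at 37 degrees C of IDH1-knockdown HT-1080 cells in 5% FBS RPMI. %Activity scaled between DMSO wells and cell-free media wells, with curves fitted and assigned curve classes.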
# HepG2 viability = qHTS for Inhibitors of TGF-b: Cytotox Counterscreen; HepG2 CAGA-GFP viability, ATP luminescence, 18 h; Potency, µM (top dose mostly 46.1 µM), for the others: at the top dose activity change, negative = cytotoxicity, usual class: cytotoxic; 410,000 tested, 0.76% active; AID 588856, 2011
#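 HepG2 CAGA-GFP cells (1000/well, DMEM with 1% FBS) received compound, then TGF-beta at 500 pg/mL final, and were incubated 18 hours at 37 degrees C. Viability was read by CellTiter-Glo luminescence. Media-only wells were set as complete cell-killing and DMSO as no toxicity.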
# TGFb inhibitor = qHTS for Inhibitors of TGF-b; HepG2 CAGA-GFP TGF-b/SMAD3 reporter, GFP fluorescence, 18 h; TGF-beta stimulated, 500 pg/mL final; Potency, µM (titrated, usually from 46.1 µM), inactives show at the highest dose activity, negative = inhibition, actives largely listed as inhibitors; 410,000 tested, 1.2% active; further: on the % scale 0 is the no-effect control and ±100 the full control effect; nearly all actives have a fitted effect of over 65% in size
#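 First, reporter cells (HEPG2 CAGA-GFP) rested 2 h at 37 degrees C. Next, compounds were pinned in and TGF-beta added to 500 pg/mL final. After 18 h, GFP was imaged per cell and summed per well.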
# HT1080NT lethal = qHTS for induction of synthetic lethality in tumor cells producing 2HG: qHTS for the HT-1080-NT fibrosarcoma cell line; HT-1080-NT fibrosarcoma viability, CellTiter-Glo ATP luminescence, 48 h; Potency, µM (titrated, usually from 46.1 µM), for inactives: at the highest dose activity, negative = less viability, most hits filed as cytotoxic; 360,000 tested, 1.6% active; AID 686970, 2013;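 further: NT is the 2HG producing partner of a matched IDH1 knockdown line; 0% = DMSO-treated cells and -100% = media-only wells without cells; nearly all actives have a fitted effect of over 55% in size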
#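 Fibrosarcoma NT cells, 750 per well in 5% FBS RPMI, were exposed to compound for 48 hours. Viability: CellTiter-Glo luminescence.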
# TDP1 cell CPT = qHTS for Inhibitors of human tyrosyl-DNA phosphodiesterase 1 (TDP1): qHTS in cells in presence of CPT; 420,000 tested, 12% active; Potency, µM (titrated, usually from 46.2 µM), for inactives: top-dose activity change, negative = growth inhibition, hits mostly inhibitors; AID 686979, 2013; chicken DT40 Tdp1-/-;hTDP1 cells + 20 nM CPT, ATP luminescence, 48 h; further: on the % scale 0 is the no-effect control and ±100 the full control effect; nearly all actives have a fitted effect of over 55% in size
#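 Cell growth measured by CellTiter-Glo luminescence after a minimum 48 h, 37 C compound exposure with 20 nM CPT in Tdp1-knockout DT40 cells stably expressing hTDP1, seeded 400/well; qHTS titration format.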
# * = called active by the depositor; ? = inconclusive; . = no result given; ! = not active in a repeat; [ ] = dose if it differs, or a comment. Rows were chosen to be rich in hits. Some 17% of all compounds tested hit in one or more screens of this group. The call rests on the fitted dose curve; in most records, active means well fitted curve in the direction sought with a large enough effect; inconclusive means small, poorly fitted or top-dose-only effect, or another doubt; inactive means no such curve, though single readings can be large; an effect the other way counts as inactive or inconclusive. Potency means the concentration at half of the fitted maximal effect.
SMILES,TDP1 cell noCPT,HT1080 IDH1KD tx,HepG2 viability,TGFb inhibitor,HT1080NT lethal,TDP1 cell CPT
CCn1c(SCC(=O)Nc2ccccc2Br)nnc1-c1cnccn1,-17%,10%,9%,1%,1%,?
O=C(O)c1ccc(/C=N/NC(=O)c2cc(-c3cccs3)nc3ccccc23)cc1,12µM*,-4%,2%,?,-2%,?
COc1ccc(-c2c(-c3ccc4c(c3)OCO4)noc2C)cn1,11µM*!,-11%,0%,-3%,-9%,?
CC(=O)Nc1ccc(Nc2ncnc3c2cnn3C)cc1,?,.,9%,16%,.,16µM*
O=c1c2ccc(F)cc2sn1-c1ccccc1,2.9µM*,?,-110%,11µM*,-25%,2.6µM*
O=C(Nc1cccc(-c2nc3ccccc3[nH]2)c1)c1ccccc1F,?,.,-26%,1%,.,?
CCn1c(C(=O)N2CCC(C(=O)N3CCN(c4ccc(OC)cc4)CC3)CC2)cc2sccc21,13µM*,.,-15%,-25%,.,9.2µM*
COc1ccc2c(c1)[C@H]1[C@H](CO2)[C@H](c2ccccc2)[C@]2(C)C(=O)Nc3cc(OC)c(OC)cc3C(=O)N12,21µM*,?,-14%,-31%,-8%,?
NNC(=O)CN1C(c2cccc(Cl)c2)=Nc2ccc(Br)cc2C1c1ccccc1 (configuration not stated),?,-15%,-21%,-4%,-13%,?
O=C(Nc1ccc(Cl)cc1)C(Cl)C(=O)c1ccccc1 (configuration not stated),13µM*,?,-38%,-25%,-12%,9.2µM*
Cc1ccc(N2CC(c3nnc(NC(=O)c4ccco4)s3)CC2=O)cc1Cl (configuration not stated),?,.,12%,-9%,.,-3%
O=C(O)CCCC(=O)Nc1ccn(-c2ccccc2)n1,?,-4%,-28%,-5%,-1%,18µM*
O=C(N/N=C/c1ccc(Br)cc1)c1ccc(NC(=O)c2ccccc2)cc1,6%,24%,15%,18%,6%,4%
CCOC(=O)N1CCN(S(=O)(=O)c2cc(-c3nn4c(C)nnc4c4ccccc34)ccc2C)CC1,26µM*,8%,-14%,-4%,7%,?
O=C(Nc1ccc2c(c1)OCCO2)C(=O)c1c[nH]c2ccccc12,?,?,-11%,-14%,7.3µM*,10µM*
CC(=O)c1ccc(N2CCN(C(=O)C3CCN(S(=O)(=O)c4c(C)noc4/C=C/c4ccccc4F)CC3)CC2)cc1,10µM*,.,-11%,-20%,.,?
CCc1ccc(-c2cc(C)no2)cc1S(=O)(=O)N1CCN(c2ccccc2F)CC1,-10%,2%,-8%,-8%,-1%,?
CCOC(=O)C(CC)n1nc(C)n2c(cc3sccc32)c1=O (configuration not stated),12µM*,-6%,-15%,-18%,15%,12µM*
COc1ccc(-c2nc(C(N)=O)c3[nH]c(=O)n(-c4ccccc4OC)c3n2)c(OC)c1,16µM*,?,2%,2%,-21%,?
COc1cc(/C=C(\C#N)c2nc3ccccc3[nH]2)cc(Cl)c1OCc1ccccc1Cl,18µM*,.,-20%,-2%,.,7.3µM*
Cc1cc(N(C)C)ccc1N=Nc1ccc2ncccc2c1,?,-3%,-5%,-9%,-1%,?
Cc1cc(C)c2cc(CN(CCN3CCCC3)C(=O)Nc3ccc(F)cc3)c(=O)[nH]c2c1,21µM*,18µM*,-37%,?,?,15µM*
O=C(CC1CCCCC1)Nc1ncn[nH]1,4%,5%,3%,-2%,10%,-1%
CC(=O)OCC(=O)C1(O)CCC2C3CCC4=CC(=O)CCC4(C)C3C(O)CC21C (configuration not stated),-23%,?,4%,5%,?,?
O=C(Nc1ccc(S(=O)(=O)N2CCCCC2c2cccnc2)cc1)c1ccccc1F (configuration not stated),?,-1%,-14%,-21%,3%,?
SMILES,TDP1 cell noCPT,HT1080 IDH1KD tx,HepG2 viability,TGFb inhibitor,HT1080NT lethal,TDP1 cell CPT
C=CCOc1cccn2c(N(C=O)Cc3ccc(OC)cc3)c(CC)nc12,12µM*,-9%,-18%,-14%,5%,18µM*
Cc1cc2c(cc3c(SCC(=O)Nc4ccc(Cl)cc4F)nncn32)o1,-77%,.,-3%,-14%,.,?
CCC(=O)Nc1ccc(C)cc1-c1nc2ccccc2n(CC(=O)Nc2ccccc2Cl)c1=O,-23%,.,78%,180%,.,?
Cc1ccc(C2c3c(oc4cc(C)c(C)cc4c3=O)C(=O)N2CCCN2CCOCC2)cc1 (configuration not stated),?,2%,-23%,?,-8%,?
CC(C)(C)NC(=S)NC1CC1,-13%,8%,14%,-2%,7%,6%
CN(C(=S)NC1=CCS(=O)(=O)C1)C1CCCCC1,-17%,1%,4%,3%,1%,-13%
Cc1cc(C)c2c(/C=C/c3ccc(N(C)C)cc3)ccnc2c1,?,.,4%,-10%,.,?
COc1ccc(Br)cc1CN1CCN(S(=O)(=O)Cc2ccccc2)CC1,8.2µM*,1%,-35%,-29%,-3%,?
O=C1CCCN2N=C(SCC(=O)Nc3cccc(F)c3)SC2=N1,13µM*,-22%,-5%,-4%,?,21µM*
CCOc1cc(S(=O)(=O)n2cc(-c3ccc(F)cc3)c(N)n2)cc(OCC)c1OCC,13µM*,-10%,-7%,?,-18%,?
CC(C)C[C@H]1CN(CCCC[C@@H]2CNC(=O)C(=O)N2Cc2ccccc2)C(=O)C(=O)N1CCc1ccc(O)cc1,1%,16%,.,.,25%,2%
CC(C)Oc1ccc(CCC(=O)NNC(=S)Nc2ccccc2)cc1,18µM*,5%,4%,6%,14%,-23%
COc1ccc(-c2nnn(Cc3ccccc3)n2)cc1OC,-20%,-7%,-5%,23%,2%,2%

# High-throughput results deposited in PubChem BioAssay by National Center for Advancing Translational Sciences (NCATS).
